Measurements: PubChem BioAssay (NCATS)
Records with an inconclusive call do not appear. A number with no mark means an inactive call. Activity calls are given as the source filed them. The call rests on the fitted dose curve; in most records, active means well fitted cell-killing curve with a large enough effect; inconclusive means small, poorly fitted or top-dose-only effect, or effect the other way; inactive means no such curve, though single readings can be large or run the other way.

Assay: Quantitative High-Throughput drug screen in 47 multiple myeloma cell lines against the NCATS MIPE library collection: PCM6_Riken cell viability assay (AID 1919870); further: nearly all actives have a fitted effect of over 30% in size
Conditions: CellTiter-Glo ATP, 48 h; series mostly up to 45.8 µM; viability (% of control): at the top concentration
Source text: PI: Beverly A. Mock Ph.D.
Laboratory of Cancer Biology and Genetics,
Center for Cancer Research, National Cancer Institute,
National Institute of Health, Bethesda, Maryland
Drug resistance and disease progression are common in multiple myeloma (MM) patients, underscoring the need for new therapeutic combinations. […] We hypothesized that effective combinations would reduce MYC expression and enhance p16 activity. […] These preclinical data identify potentially useful drug combinations for evaluation in drug-resistant MM and reveal potential mechanisms of combined drug sensitivity.
Described herein is the primary MIPE qHTS used to cherrypick compounds. Validated compounds were then further tested for potential synergistic activiy.
[1] Peat TJ, Gaikwad SM, Dubois W, Gyabaah-Kessie N, Zhang S, Gorjifard S, Phyo Z, Andres M, Hughitt VK, Simpson RM, Miller MA, Girvin AT, Taylor A, Williams D, D'Antonio N, Zhang Y, Rajagopalan A, Flietner E, Wilson K, Zhang X, Shinn P, Klumpp-Thomas C, McKnight C, Itkin Z, Chen L, Kazandijian D, Zhang J, Michalowski AM, Simmons JK, Keats J, Thomas CJ, Mock BA. Drug combinations identified by high-throughput screening promote cell cycle transition and upregulate Smad pathways in myeloma. Cancer Lett. 2023 Aug 1;568:216284. doi: 10.1016/j.canlet.2023.216284. Epub 2023 Jun 24. PMID: 37356470; PMCID: PMC10408729.
SEQUENCE No. (e.g., 1, 2, 3, etc.); […] (e.g., Cells, Incubation, Reagent, etc.); VALUE and DESCRIPTION.
1; Cells; 5 uL; white, solid bottom 1536-well Greiner assay plate.
2; Compounds; 23 nL; Kalypsis pin tool (Wako USA) equipped with a 1536-well pin head to transfer to the assay plates.
3; Incubation; 48 hours; 37C incubation.
4; Reagent;5uL; CellTiter Glo (Promega).
5; Detector; 425V; Luminescence; Viewlux PerkinElmer.
NOTES (numbers refer to Sequence numbers above)
1. The cell-based screening methods employed in this study were like those previously published. Briefly, the corresponding myeloma cell lines were screened in 1,536-well plates with 500 cells, 5-uL per well for inhibition of cell viability (assessed by measuring ATP levels with CellTiterGlo).
2. NCATS MIPE 4.0 library of approved and investigational drugs were added using the Kalypsis pin tool. Wells treated with DMSO only for 100% viability and media only for 0% viability were used as controls.
3. The assay plates were covered and incubated for 48 hours in a 37C, 5% CO2 incubator with controlled humidity.
4. After 48 hours, CellTilter-GloTM luminescent substrate mix (Promega) reagent was added to the assay plate and plates we incubated for 5 min at room temperature.
5. Signal was measured as median relative luminescence units on a ViewLux (PerkinElmer) multiplate reader.
[1] Heske CM, Davis MI, Baumgart JT, Wilson K, Gormally MV, Chen L, Zhang X, Ceribelli M, Duveau DY, Guha R, Ferrer M, Arnaldez FI, Ji J, Tran HL, Zhang Y, Mendoza A, Helman LJ, Thomas CJ. Matrix Screen Identifies Synergistic Combination of PARP Inhibitors and Nicotinamide Phosphoribosyltransferase (NAMPT) Inhibitors in Ewing Sarcoma. Clin Cancer Res. 2017 Dec 1;23(23):7301-7311. doi: 10.1158/1078-0432.CCR-17-1121. Epub 2017 Sep 12. PMID: 28899971; PMCID: PMC6636827.
Potency means the concentration at half of the fitted maximal effect.

| Structure (SMILES) | Potency | viability (% of control) [%] |
| --- | --- | --- |
| C[C@@H]1CC[C@@]2(OC1)O[C@H]1C[C@H]3[C@@H]4CC=C5C[C@@H](O[C@@H]6O[C@H](CO)[C@@H](O[C@@H]7O[C@@H](C)[C@H](O)[C@@H](O)[C@@H]7O)[C@H](O)[C@@H]6O[C@@H]6O[C@@H](C)[C@H](O)[C@@H](O)[C@@H]6O)CC[C@]5(C)[C@@H]4CC[C@]3(C)[C@@H]1[C@H]2C | 3.32 µM (active) | – |
| COc1cccc2c1[C@]13CCN(CC4CC4)[C@H](C2)[C@]1(OC)CCC(=O)C3 | – | 100 |
| O=C(NCC1CCOCC1)c1cnc(Nc2ccc(Cl)cc2Cl)nc1C(F)(F)F | 5.9 µM (active) | – |
| CCCC[N+]1(C)[C@H]2CC(OC(=O)[C@H](CO)c3ccccc3)C[C@H]1[C@H]1O[C@H]12 (stereo not given in full) | – | 103 |
| CCc1c(C(=O)C(N)=O)c2c(OCC(=O)O)cccc2n1Cc1ccccc1 | – | 124 |
| CC(=Cc1csc(C)n1)[C@@H]1C[C@H]2O[C@@H]2CCC[C@H](C)[C@@H](O)[C@@H](C)C(=O)C(C)(C)[C@@H](O)CC(=O)O1 | – | 87.4 |
| CO[C@H]1CCC(O[C@H]2C[C@H]([C@]3(C)CC[C@]4(C[C@H](O)[C@@H](C)[C@@H]([C@@H](C)C=C(C)C(=O)[C@H](C)C[C@H](C)C(=O)O)O4)O3)O[C@]3(O[C@@H]([C@H]4O[C@@](O)(CO)[C@H](C)C[C@H]4C)C[C@H]3C)[C@H]2C)O[C@H]1C (stereo not given in full) | 0.935 µM (active) | – |
| c1ccc2c(CN3CCNCC3)cccc2c1 | – | 98.7 |
| CCNC(=O)CC1N=C(c2ccc(Cl)cc2)c2cc(OC)ccc2-n2c(C)nnc21 (stereo not given) | 23.5 µM (active) | – |
| CC[C@@H]1[C@@H](C)O[C@@](O)([C@@H](C)[C@H](O)[C@H](C)[C@H]2OC(=O)C=CC=C[C@@H](C)[C@@H]([C@@H](C)[C@@H](O)[C@H](C)[C@@]3(O)C[C@H](O[C@H]4C[C@H](O)[C@H](O)[C@H](C)O4)[C@H](CC)[C@@H](C)O3)OC(=O)C=CC=C[C@@H]2C)C[C@H]1O[C@H]1C[C@H](O)[C@H](O)[C@H](C)O1 | 0.743 µM (active) | – |
| CC[C@@H](C(N)=O)N1CCCC1=O | – | 117 |
| CC(C)(O)C=CC(=O)[C@](C)(O)[C@H]1[C@H](O)C[C@]2(C)[C@@H]3CC=C4[C@@H](C=C(O)C(=O)C4(C)C)[C@]3(C)C(=O)C[C@@]12C | 0.0296 µM (active) | – |
| COCC1(CO)C(=O)C2CCN1CC2 (stereo not given) | 20.9 µM (active) | – |
| COC1=CC(C)=C[C@@H](C)[C@@H](O)[C@@H](C)CC(C)=CC=C[C@H](OC)[C@H]([C@@H](C)[C@@H](O)[C@H](C)[C@@]2(O)C[C@@H](O)[C@H](C)[C@@H](C(C)C)O2)OC1=O | 9.35 µM (active) | – |
| CC(=O)OCC1=C(C(=O)O)N2C(=O)[C@@H](N)[C@@H]2SC1 | – | 134 |
| COc1ccc(N(C(=O)Oc2c(C)cccc2C)c2ccnc(Nc3ccc(N4CCN(C)CC4)cc3)n2)c(OC)c1 | 16.6 µM (active) | – |
| CN1[C@H]2CC(O)C[C@H]1[C@H]1O[C@H]12 (stereo not given in full) | 11.8 µM (active) | – |
| NC1CC1c1ccccc1 (stereo not given) | – | 101 |
| c1ccc(CCCN2CCN(CCOC(c3ccccc3)c3ccccc3)CC2)cc1 | 26.4 µM (active) | – |
| Cc1c(N)nc([C@H](CC(N)=O)NC[C@@H](N)C(N)=O)nc1C(=O)N[C@H](C(=O)N[C@@H](C)[C@H](O)[C@@H](C)C(=O)N[C@@H](C(=O)NCCc1nc(-c2nc(C(=O)NCCC[S+](C)C)cs2)cs1)[C@@H](C)O)C(O[C@H]1O[C@H](CO)[C@H](O)[C@@H](O)[C@@H]1O[C@H]1O[C@H](CO)[C@@H](O)[C@H](OC(N)=O)[C@H]1O)c1cnc[nH]1 (stereo not given in full) | – | 81.2 |

| Structure (SMILES) | Potency | viability (% of control) [%] |
| --- | --- | --- |
| O=S(=O)(CC1CS1)c1ccc(Oc2ccccc2)cc1 (stereo not given) | 23.5 µM (active) | – |
| CSCC[C@@H](NC(=O)[C@@H](Cc1ccccc1)NC(=O)CNC(=O)CNC(=O)[C@@H](N)Cc1ccc(O)cc1)C(=O)O | – | 116 |
| CCOP(=O)(OCC)C(C)NC(=O)N(CCCl)N=O (stereo not given) | – | 136 |
| CCN(CC)C(=O)c1ccc(C2=CC3(CCNCC3)Oc3cccc(O)c32)cc1 | – | 133 |
| CCN1C[C@]2(OC(=O)c3ccccc3NC(C)=O)CC[C@H](OC)[C@@]34[C@H]5CC6[C@@H](OC)C[C@](O)(C(C[C@@H]23)[C@@H]14)[C@@]5(O)[C@@H]6OC | – | 111 |
| CN(C)[C@@H]1C(=O)C(C(N)=O)=C(O)[C@@]2(O)C(=O)C3=C(O)c4c(O)cccc4[C@@](C)(O)[C@H]3[C@H](O)[C@@H]12 | – | 103 |
| CC(=O)O[C@@]12CO[C@H]1C[C@H](O)[C@@]1(C)C(=O)[C@H](O)C3=C(C)[C@@H](O)C[C@@](O)([C@@H](OC(=O)c4ccccc4)[C@@H]21)C3(C)C | 3.32 µM (active) | – |
| COc1ccc(C(=O)c2c(C)n(CCN3CCOCC3)c3cc(I)ccc23)cc1 | 11.8 µM (active) | – |
| N#C[C@H](O[C@@H]1O[C@H](CO[C@@H]2O[C@H](CO)[C@H](O)[C@H](O)[C@H]2O)[C@H](O)[C@H](O)[C@H]1O)c1ccccc1 | 18.7 µM (active) | – |
| CC[C@@]1(O)C(=O)OCc2c1cc1n(c2=O)Cc2cc3ccccc3nc2-1 | 0.372 µM (active) | – |
| COC[C@H]1OC(=O)c2coc3c2[C@@]1(C)C1=C(C3=O)[C@@H]2CC[C@H](O)[C@@]2(C)C[C@@H]1OC(C)=O | 3.72 µM (active) | – |
| COc1ccc2c(c1)[C@]13CCCCC1C(C2)N(C)CC3 (stereo not given in full) | – | 96.3 |
| CC(=O)Nc1ccc(OC[C@](C)(O)C(=O)Nc2ccc([N+](=O)[O-])c(C(F)(F)F)c2)cc1 | – | 92.5 |
| O=C(N[C@H]1CN2CCC1CC2)c1ccc(Cl)cc1 | 8.33 µM (active) | – |
| COC1=C[C@@H]2[C@@H]3Cc4ccc(OC)c(O)c4[C@]2(CCN3C)CC1=O | 2.64 µM (active) | – |
| CC(=Cc1csc(C)n1)[C@@H]1C[C@H]2O[C@]2(C)CCC[C@H](C)[C@@H](O)[C@@H](C)C(=O)C(C)(C)[C@@H](O)CC(=O)O1 | – | 82.6 |
| C[C@@H]1[C@H](O)[C@@H](C)C=CC=CCCC=CC=CC=CC=C[C@H](O[C@H]2O[C@@H](C)[C@H](O)[C@@H](N)[C@@H]2O)CC2O[C@](O)(C[C@@H](O)[C@H](O)CC[C@@H](O)C[C@@H](O)C[C@@H](O)CC(=O)O[C@H]1C)C[C@H](O)[C@H]2C(=O)O | – | 129 |
| CCCN1CCO[C@@H]2c3cc(O)ccc3OC[C@@H]21 | – | 111 |
| Oc1ccc2c3c1O[C@H]1c4[nH]c5c(c4C[C@@]4(O)[C@@H](C2)N(CC2CC2)CC[C@]314)C[C@@]1(O)[C@H]2Cc3ccc(O)c4c3[C@@]1(CCN2CC1CC1)[C@H]5O4 | – | 79.8 |
| O=C1CCC[C@@H]2[C@H]3CCCN4CCC[C@@H](CN12)[C@@H]34 | – | 82.8 |
